# Experimental data from PubChem BioAssay (Tox21).
# Inconclusive results are not listed. Entries that show only a call come without a potency. Values without a mark were called inactive. The source made the active and inactive calls. Calls come from the whole dose curve; as a rule, active = well fitted activation curve with a large enough effect; inconclusive = small, poorly fitted or top-dose-only effect; inactive = flat fitted curve, though single readings scatter.
# Test: qHTS assay to identify small molecule phospholipidosis (PLD) inducers (AID 1259344)
# Details: HepG2 phospholipidosis, LipidTOX Red imaging, 24 h; series mostly up to 38.3 µM
# Description: National Center for Advancing Translational Sciences [NCATS]
# Drug-induced Phospholipidosis (PLD) caused by cationic amphiphilic drugs is characterized by the appearance of unicentric or multicentric-lamellar bodies when viewed under electron microscope. Electron microscopy is the gold standard method for PLD detection, however, this method is time-consuming and labor intensive, making it unsuitable for evaluating a large set of compounds. A cell-based phospholipidosis assay has been developed using the LipidTox reagent in HepG2 cells and miniaturized into a 1536-well plate format. Drug induced phospholipid accumulation is stained with the LipidTox dyes in red color which then is determined using an automated high content screening system.
# HepG2 cells are dispensed at 900 cells/3 uL/well into Collagen I-coated 1536-well black-wall/clear-bottom assay plates (Greiner Bio-One, Monroe, NC) using the Multidrop Combi 8 channel dispenser (Thermo Fisher, Waltham, MA, USA). The assay plates are incubated at 37 C for 4 hours to allow the cell attachment. 3 uL of 1:500 LipidTOX Red dye is added using the dispenser, and then 23 nL compounds are added via a Wako Pintool station (Wako Automation, San Diego, CA). Amiodarone, a known PLD inducer, was used as a positive control and DMSO was used as a negative control. The assay plates were then incubated at 37 C for 24 hours.
# For fixations, 4 uL of 8% paraformaldehyde fixative solution containing 10 ug/mL Hoechst 33342 in Dulbecco's phosphate-buffered saline (DPBS) is added using a Kalypsys washer/dispenser (Kalypsys, San Diego, CA, USA). After incubation at room temperature for 30 min, the assay plates are washed once with DPBS using a Kalypsys washer/dispenser. The assay plates are then sealed and stored at 4 C before imaging. The fluorescence intensities (595 nm excitation, 615 nm emission for LipidTOX; 352 nm excitation, 461 nm emission for Hoechst 33342) are measured using an ImageXpress Micro Widefield High Content Screening System (Molecular Devices, Sunnyvale, CA, USA) with a 20x Plan Fluor objective. Images are acquired for one site in each well and analyzed with the MetaXpress software (Molecular Devices) using the Transfluor module. Several algorithmic outputs, such as pit count per well, pit count per cell, pit integrated intensity per well, and pit integrated intensity per cell, are used for quantitative image analysis for PLD.
Compound,PLD induction,Potency
C1CN(P2(N3CC3)=NP(N3CC3)(N3CC3)=NP(N3CC3)(N3CC3)=N2)CCO1 (stereo not given),0.928% [at 7.66 µM],
CCN(CC)/[N+]([O-])=N/O,,inactive
CC(C)NC(C)Cc1ccc(I)cc1 (stereo not given),,inactive
CCCC(C)C1(CC)C(=O)NC(=O)NC1=O (stereo not given),,inactive
CCCCCN(C)CCC(O)(P(=O)(O)O)P(=O)(O)O,,inactive
C=C[C@H]1CN2CC[C@H]1C[C@H]2[C@H](OC(=O)OCC)c1ccnc2ccc(OC)cc12,,inactive
CN(C)[C@H](Cc1ccccc1)c1ccccc1,,inactive
C[C@]12C=CC(=O)C=C1CC[C@@H]1[C@@H]2CC[C@]2(C)OC(=O)CC[C@@H]12,,inactive
C[C@@H]1[C@@H]2Cc3ccc(O)cc3[C@@]1(C)CCN2CCc1ccccc1,,inactive
C#CC(C)(O)CC (stereo not given),,inactive
CNC(C)Cc1ccccc1 (stereo not given),,inactive
C[C@]12N[C@H](Cc3ccccc31)c1ccccc12,,inactive
COc1ccc2c3c1O[C@H]1[C@@H](O)C=C[C@H]4[C@@H](C2)NCC[C@@]341,,inactive
O=C1CN=C(c2ccccc2)c2cc(Cl)ccc2N1,,inactive
CCCCC[C@@H](O)C1C(=O)OC(C)[C@H](O)/C=C/C=C/C=C/C=C/C=C(\C)C(O)C(O)C(O)C[C@H](O)C[C@H](O)C[C@H](O)C[C@H](O)C[C@@H]1O (stereo not given in full),,inactive
CCCSc1cc(OC)c(CCN)cc1OC,,inactive
C[C@@H](Cc1ccccc1)N(C)C,,inactive
[H+].[H+].[Hg+2].[O-]B([O-])[O-].[c-]1ccccc1,,inactive
CNC(=O)OCC[N+](C)(C)C,,inactive
CC[N+](C)(CC)CCOC(=O)C(O)(c1ccccc1)c1ccccc1,,inactive

Compound,PLD induction,Potency
CC(=O)[C@H]1CC[C@H]2[C@@H]3CC[C@@H]4C[C@H](O)CC[C@]4(C)[C@H]3CC[C@]12C,,inactive
CN=C1CN(O)C(c2ccccc2)=c2cc(Cl)ccc2=N1,,inactive
C=CCC1(C(C)CCC)C(=O)N=C(S)NC1=O (stereo not given),,inactive
CC(=O)OC1CN2CCC1CC2 (stereo not given),,inactive
C[C@]12CC[C@H]3[C@@H](CCC4=C(O)C(=O)CC[C@@H]43)[C@@H]1CC[C@@H]2OC(=O)CCC1CCCC1,,inactive
CCC(N)Cc1c[nH]c2ccccc12 (stereo not given),,inactive
O[C@H]1[C@H]2[C@H](O)CCCN2C[C@H]1O,,inactive
CNC(=O)Oc1ccccc1C(=O)Nc1ccccc1,,inactive
C[C@@H]([C@H](O)c1ccccc1)N(C)C,,inactive
C[N+]1([O-])[C@@H]2CC(OC(=O)[C@H](CO)c3ccccc3)C[C@H]1[C@@H]1O[C@@H]12 (stereo not given in full),,inactive
c1cc2c(c(NC3=NCCN3)c1)CCCC2,,inactive
COc1cc(C[C@H](C)N)c(OC)cc1C,,inactive
Cc1nnc2n1-c1sc(Br)cc1C(c1ccccc1Cl)=NC2,,inactive
Cc1cc(C)cc(C(=O)OC2C[C@H]3CC[C@@H](C2)N3C)c1 (stereo not given in full),,inactive
COc1ccc(OC)c([C@@H](O)[C@H](C)N)c1,,inactive
Oc1ccc2c3c1O[C@H]1[C@@H](O)CC[C@@]4(O)[C@@H](C2)N(CC2CCC2)CC[C@]314,,inactive
O=c1[nH]cc(N(CCCl)CCCl)c(=O)[nH]1,,inactive
O=C1OC2(c3cc(Br)c(O)cc3Oc3c2cc(Br)c(O)[c]3[Hg])c2ccccc21 (stereo not given),,inactive
CCON=O,,inactive
C[C@]12CC[C@@H]3c4ccc(OC(=O)N(CCCl)CCCl)cc4CC[C@H]3[C@@H]1CC[C@@H]2OP(=O)(O)O,,inactive
